Drawing on PubChem BioAssay, this text covers z-score and composite z-score for eight molecules.

Assay [1] can be described thus: compound effects on lung adenocarcinoma cell viability – A549, calcein-AM fluorescence, 48 h, basal, profiling panel (AID 1162). Also: test concentration not given here. Particulars: higher = more signal.
Assay [2] in a line: compound effects on differentiated 3T3-L1 adipocyte viability – cell-based, 3T3-L1 adipocytes, calcein-AM fluorescence, 48 h, basal, profiling panel (AID 1163). Also: test concentration not given here. The settings on record: 3T3-L1 adipocytes viability, higher = more signal.
Assay [3] in a line: compound effects on hepatocellular carcinoma cell viability – HepG2, calcein-AM fluorescence, 48 h, basal, profiling panel (AID 1164). Also: test concentration not given here. The settings on record: higher = more signal.
The nature of assay [4]: compound effects on multiple myeloma cell viability – MM1S, calcein-AM fluorescence, 48 h, basal, profiling panel (AID 1165).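 Also: viability of MM1S multiple myeloma cells under basal unstimulated conditions; test concentration not given here.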 Particulars: higher = more signal.
Assay [5] can be described thus: calcein-AM signal in unstimulated myeloma cells – cell-based, calcein-AM fluorescence, 48 h, PK04 Diversity Set, profiling panel (AID 1166).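 Also: cells grown under basal conditions without added stimulus; test concentration not given here.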 Particulars: RPMI8226 myeloma viability, higher = more signal.
The nature of assay [6]: JC-1 mitochondrial signal, unstimulated HepG2 cells – cell-based, JC-1 fluorescence, 24 h, 100 nL compound, profiling panel (AID 1167). Also: test concentration not given here. Particulars: HepG2 mitochondrial potential, higher = more signal.
Assay [7] is described as follows: JC-1 mitochondrial signal, unstimulated adipocytes – cell-based, JC-1 fluorescence, 3T3-L1 adipocytes, 24 h, 100 nL compound, profiling panel (AID 1168). Also: test concentration not given here. Particulars: JC-1 mitochondrial fluorescence, higher = more signal, called active from +8 up or from −8 down.
A short description of assay [8]: JC-1 mitochondrial signal, unstimulated myeloma cells – cell-based, JC-1 fluorescence, RPMI8226, 24 h, 100 nL compound, profiling panel (AID 1169). Also: test concentration not given here. Particulars: JC-1 mitochondrial potential fluorescence, higher = more signal.
Assay [9] in a line: JC-1 mitochondrial signal, unstimulated MM1S myeloma – cell-based, JC-1 fluorescence, 24 h, 100 nL compound, profiling panel (AID 1170). Also: test concentration not given here. The settings on record: MM1S mitochondrial potential, higher = more signal.
A short description of assay [10]: resazurin metabolic signal in A549 cells – cell-based, resazurin fluorescence, 24 h, PK04 Diversity Set, profiling panel (AID 1171). Also: test concentration not given here. Particulars: A549 viability, higher = more signal, called active from +8 up or from −8 down. Background: Alamar Blue is a resazurin reagent that responds to reducing activity.
Assay [11] in a line: resazurin metabolic signal in HepG2 cells – cell-based, resazurin fluorescence, 24 h, PK04 Diversity Set, profiling panel (AID 1172). Also: test concentration not given here. Particulars: HepG2 viability, higher = more signal.
The nature of assay [12]: budding yeast growth changes without added modifier – OD600, strain BY4716, 24 h, basal condition, primary screen (AID 1173). The settings on record: S. cerevisiae BY4716 growth, OD600, 24 h; higher = more signal, called active from +8 up or from −8 down.
Assay [13] can be described thus: viability profiling in MM1S myeloma cells – cell-based, resazurin fluorescence, basal, 24 h, PK04 Diversity Set, profiling panel (AID 1174). Also: test concentration not given here. Particulars: higher = more signal, called active from +8 up or from −8 down.
Assay [14] addresses Dihydroorotate dehydrogenase (quinone), mitochondrial (Plasmodium falciparum (isolate 3D7)) (UniProt Q08210). Briefly: inhibition of P. falciparum DHODH – biochemical, C-terminal His tag, absorbance 600 nm, primary screen (AID 1175).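 Also: recombinant parasite enzyme with a five histidine tag at its C terminus; test concentration not given here.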 The settings on record: PfDHODH enzyme, DCIP absorbance 600 nm; higher = more signal, called active from +8 up or from −8 down.
The nature of assay [15]: inhibition of PAO1 biofilm formation – strain PAO1, LB-PBS medium, absorbance 600 nm, primary screen (AID 1176). Also: test concentration not given here. Particulars: P. aeruginosa PAO1 growth/biofilm, A600, 12 h; higher = more signal.
Assay [16] is described as follows: growth modulation of vineyard yeast isolate – strain RM11-1a, OD600, basal, 24 h, primary screen (AID 1177).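 Also: cultures grown under basal conditions with no added stressor; test concentration not given here.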 The settings on record: S. cerevisiae RM11-1a growth, OD600, 24 h; higher = more signal, called active from +8 up or from −8 down.
Assay [17] can be described thus: growth of efflux-deficient E. coli DRC39 – strain DRC39, OD650, 24 h, E. coli filamentation inducers, primary screen (AID 1178).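 Also: growth measured as culture turbidity by optical density at 650 nm; test concentration not given here.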 Particulars: E. coli DRC39 acrAB, higher = more signal, called active from +8 up or from −8 down.
Assay [18] is described as follows: growth of efflux-deficient E. coli DRC39 – strain DRC39, OD650, 48 h, E. coli filamentation inducers, primary screen (AID 1179).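 Also: screen aims at cell division blockers that make cells filament.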 The settings on record: E. coli DRC39 delta-acrAB growth, higher = more signal, called active from +8 up or from −8 down.
The nature of assay [19]: viability profiling in RPMI8226 myeloma cells – cell-based, resazurin fluorescence, basal, 24 h, PK04 Diversity Set, profiling panel (AID 1180).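 Also: RPMI8826 multiple myeloma cell line at 5000 cells per well; test concentration not given here.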 Particulars: higher = more signal.
Assay [20] has as its target E3 ubiquitin-protein ligase XIAP (Homo sapiens) (UniProt P98170). Briefly: small molecules binding XIAP protein – biophysical, small-molecule microarray, fluorescence 635 nm, primary screen (AID 1181).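 Also: score merges 667 nm emission and signal to noise over triplicate slides.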 Particulars: higher = more signal.

Calls of active or inactive are those of the source. Unless noted, no rule for the calls is given here.

Sequence of Dihydroorotate dehydrogenase (quinone), mitochondrial (Plasmodium falciparum (isolate 3D7)) (Q08210 whole entry, looked up): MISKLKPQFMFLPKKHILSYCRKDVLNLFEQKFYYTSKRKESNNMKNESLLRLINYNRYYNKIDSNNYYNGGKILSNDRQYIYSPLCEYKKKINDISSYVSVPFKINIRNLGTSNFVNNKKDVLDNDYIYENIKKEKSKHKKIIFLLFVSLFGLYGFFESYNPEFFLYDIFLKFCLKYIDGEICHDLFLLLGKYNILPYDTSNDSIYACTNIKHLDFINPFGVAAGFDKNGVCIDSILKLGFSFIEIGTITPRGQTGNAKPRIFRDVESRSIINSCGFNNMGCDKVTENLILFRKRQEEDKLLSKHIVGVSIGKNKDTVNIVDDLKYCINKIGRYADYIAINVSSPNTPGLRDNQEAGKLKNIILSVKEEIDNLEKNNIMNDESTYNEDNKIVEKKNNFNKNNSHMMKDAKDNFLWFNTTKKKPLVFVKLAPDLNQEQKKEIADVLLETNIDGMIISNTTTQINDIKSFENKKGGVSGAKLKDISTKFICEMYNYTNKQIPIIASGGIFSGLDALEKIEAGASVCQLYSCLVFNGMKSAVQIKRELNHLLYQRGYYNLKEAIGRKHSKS
Sequence of E3 ubiquitin-protein ligase XIAP (Homo sapiens) (P98170 whole entry, looked up): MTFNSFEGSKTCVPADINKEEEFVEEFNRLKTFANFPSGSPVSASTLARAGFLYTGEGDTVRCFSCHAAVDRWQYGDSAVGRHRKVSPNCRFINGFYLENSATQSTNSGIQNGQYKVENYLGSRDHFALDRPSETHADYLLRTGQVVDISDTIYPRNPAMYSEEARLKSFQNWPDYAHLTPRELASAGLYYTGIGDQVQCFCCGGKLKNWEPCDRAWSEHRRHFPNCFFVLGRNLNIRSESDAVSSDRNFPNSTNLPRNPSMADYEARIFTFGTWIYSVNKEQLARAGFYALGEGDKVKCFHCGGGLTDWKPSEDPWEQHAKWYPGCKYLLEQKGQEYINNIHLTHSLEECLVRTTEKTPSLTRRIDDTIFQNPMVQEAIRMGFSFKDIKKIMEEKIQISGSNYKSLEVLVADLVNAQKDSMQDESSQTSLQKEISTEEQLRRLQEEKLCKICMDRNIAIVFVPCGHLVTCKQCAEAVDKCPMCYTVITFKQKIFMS

For the molecule `CC(C)CNC(=O)[C@@H]1c2ccccc2C(=O)N(C2Cc3ccccc3C2)[C@H]1c1ccc(CO)cc1`, the z-score in [1] was 2.03; in assay [2] it was 0.319; in assay [3] it was 1.74; in assay [4], 0.0933; in assay [5] it was 0.362; in assay [6] it was 3.2. Also, the z-score in [7] was 0.228 (inactive); in assay [8], -0.836; in [9], 0.00489; in [10], 0.797 (inactive); in [11], 0.98; in [12], -0.283 (inactive). In addition, the z-score in assay [13] was 0.76 (inactive); in [15], 0.444 (inactive); in [16], -1.09 (inactive); in assay [17], 0.725 (inactive); in assay [18], 1.03 (inactive); in [19] it was 1.4. Further, the results for the composite z-score in assay [14] and in assay [20] were -0.417 (inactive) and -0.109, respectively.

As to `CCOC(=O)C1=CC[C@@H](c2ccccc2)N(S(=O)(=O)c2ccc(C)cc2)[C@H]1C#N`, the z-score in [1] is -0.97; in [2] it was -0.84; in [3], -0.139; in assay [4], -3.21; in assay [5] it was -2.32; in [6], -0.858. Moreover, the z-score in assay [7] was -1.04 (inactive); in assay [8], -0.441; in assay [9], -2.33; in [10], 0.172 (inactive); in [11] it was 0.145; in assay [12], -0.134 (inactive). The z-score in [13] is -1.08 (inactive); in [15], 0.518 (inactive); in [16], 0.0553 (inactive); in assay [17], -1.01 (inactive); in assay [18], 0.27 (inactive); in [19] it was -0.99. Besides, the composite z-score is -3.15 (inactive) in assay [14] and 0.129 in [20].

As for `COC(=O)[C@@]1(Cc2ccc(OC)cc2)[C@@H]2[C@@H](CC(=O)[C@H]2CC(=O)C(=O)N2CCCC2)CN1C(=O)c1ccccc1`, the z-score is -0.515 in [1]; 0.745 in assay [2]; 0.681 in assay [3]; -2.61 in assay [4]; -2.94 in assay [5]; 0.74 in assay [6]. The z-score in assay [7] is -1.62 (inactive); in [8], -1.01; in assay [9] it was -0.787; in assay [10] it was -0.189 (inactive); in [11] it was -0.437; in assay [12] it was 0.442 (inactive). Moreover, the z-score in [13] is -0.526 (inactive); in assay [15], 0.274 (inactive); in assay [16], -0.148 (inactive); in [17] it was -0.415 (inactive); in assay [18], -0.394 (inactive); in assay [19] it was -1.57. Besides, the composite z-score in assay [14] is -0.448 (inactive); in assay [20], -0.01.

`C#CCN([C@H](/C=C/C1CC1)[C@@H](O)Cc1ccccc1)[C@@H](Cc1ccccc1)C(=O)OC`: the z-score in assay [1] was -0.509; in assay [2] it was -0.129; in assay [3], -0.0708; in assay [4], -1.2; in assay [5], -2.55; in assay [6], 3.34. Also, the z-score was 0.292 (inactive) in [7]; -0.842 in assay [8]; -1.33 in assay [9]; 3.31 (inactive) in assay [10]; 1.82 in assay [11]; 0.0363 (inactive) in [12]. Besides, the z-score in assay [13] was 1.59 (inactive); in assay [15], -0.319 (inactive); in [16] it was 0.97 (inactive); in [17] it was 1.07 (inactive); in [18] it was 0.968 (inactive); in assay [19] it was 0.737. Moreover, the values for the composite z-score in [14] and in assay [20] were 0.373 (inactive) and 0.271, respectively.

Turning to `COC(=O)C1(CC(C)C)C=C2C(=C(C(C)C)C(=O)C2C)CN1` (stereo not given), the z-score is -1.49 in assay [1]; -0.404 in assay [2]; -1.43 in [3]; 0.0112 in assay [4]; -1.31 in [5]; -1.31 in assay [6]. The z-score is -1.46 (inactive) in assay [7]; 0.105 in assay [8]; -0.919 in [9]; -0.697 (inactive) in assay [10]; -0.947 in [11]; 1.46 (inactive) in assay [12]. Moreover, the z-score in assay [13] was -1.56 (inactive); in assay [15] it was 0.399 (inactive); in assay [16], 0.271 (inactive); in [17] it was -0.592 (inactive); in assay [18], -0.113 (inactive); in [19], -1.97. Further, the composite z-score in assay [14] was -1.18 (inactive); in assay [20], 0.732.

For the molecule `COc1ccc(C#Cc2ccc3c(c2)[C@]2(C(=O)N3)[C@H](C(=O)Nc3nc4ccccc4s3)[C@H]3C(=O)O[C@H](c4ccccc4)[C@H](c4ccccc4)N3[C@@H]2c2ccc(OCCO)cc2)cc1`, the z-score in [1] is -0.255; in assay [2], 0.183; in assay [3], 0.044; in [4] it was -2.63; in assay [5], -0.988; in [6], -3.48. The z-score is -1.95 (inactive) in [7]; -1.21 in assay [8]; -2.1 in assay [9]; 0.135 (inactive) in [10]; 0.839 in assay [11]; 2.43 (inactive) in assay [12]. Besides, the z-score in [13] was -0.625 (inactive); in [15] it was 2.93 (inactive); in assay [16], 2.53 (inactive); in assay [17], 0.544 (inactive); in [18], 0.196 (inactive); in assay [19], -0.639. In addition, the composite z-score in assay [14] was -22.3 (active); in [20], 0.0849.

For the molecule `C=CCOC(=O)[C@H]1[C@@H]2C(=O)O[C@@H](c3ccccc3)[C@@H](c3ccccc3)N2[C@@H](c2ccc(OCCOC(=O)[C@@H]3C[C@@H]4C(=O)N[C@@H](CC(C)C)C(=O)N4[C@@H]3c3ccc(O)cc3)cc2)[C@]12C(=O)Nc1ccc(I)cc12`, the z-score in assay [1] is 0.13; in assay [2], 0.283; in assay [3] it was 1.55; in [4], 0.345; in assay [5], -0.207; in assay [6] it was -1.78. Also, the z-score was 1 (inactive) in [7]; -0.438 in [8]; -0.961 in assay [9]; -0.629 (inactive) in [10]; -1.11 in [11]; 0.637 (inactive) in [12]. In addition, the z-score in [13] is -0.0917 (inactive); in [15] it was 2.94 (inactive); in assay [16] it was -0.628 (inactive); in assay [17], 0.214 (inactive); in assay [18] it was 1.3 (inactive); in assay [19] it was 0.518. The composite z-score in assay [14] is -1.41 (inactive); in assay [20], -0.0232.

For `C=CCC(OC(C)=O)[C@@H]1[C@@H](N(Cc2cccc3ccccc23)C(=O)c2cccc3ccccc23)c2cc(OCCCO)ccc2N1C(=O)Cc1ccc2ccccc2c1` (stereo not given in full), the z-score was -0.612 in assay [1]; -0.151 in [2]; -0.663 in [3]; 0.0031 in assay [4]; -1.9 in [5]; 2.09 in assay [6]. Moreover, the z-score in assay [7] was -0.0423 (inactive); in assay [8] it was 0.00587; in [9], -0.00493; in assay [10], -0.0737 (inactive); in assay [11], 0.414; in assay [12], -0.599 (inactive). Besides, the z-score in assay [13] was -0.41 (inactive); in [15], -0.723 (inactive); in assay [16], -0.0264 (inactive); in [17], 0.632 (inactive); in assay [18], 0.334 (inactive); in [19], -0.0924. Besides, the composite z-score in [14] is -0.373 (inactive); in assay [20], 0.452.
